Measured values published in PubChem BioAssay (NCI).
Where “and” joins values, the source holds several entries; their conditions need not be identical. Equal entries are not always repeated. This is part of a sample that, as a whole, favours compounds with a hit. Of some 79,000 tested, about 15% had one in any assay. A number with no mark means an inactive call. Calls of active or inactive are those of the source. No stated cut-off is given here; in the data, active means growth inhibition above about 70%; inactive means the rest.

What was measured:
[1] = NCI Yeast Anticancer Drug Screen. Data for the rad50 strain (AID 155);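 further: 0% = growth of vehicle-only cultures of the same strain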; conditions: S. cerevisiae rad50 strain growth inhibition, active compounds read high; at 50.0 µM unless noted
In short: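 Cells are treated with compound, grown, and their growth is then scored against vehicle-only cultures of the same repair-deficient yeast strain.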

[2] = NCI Yeast Anticancer Drug Screen. Data for the mec2-1 strain (AID 157); conditions: S. cerevisiae mec2-1 strain, active compounds read high; at 50.0 µM unless noted
In short: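 mec2-1 yeast strain, carrying an alteration in DNA damage repair or cell cycle control, was exposed to compounds; growth inhibition was measured relative to vehicle-treated controls.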

[3] = NCI Yeast Anticancer Drug Screen. Data for the sgs1 mgt1 strain (AID 161);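 further: 0% = growth of cultures given vehicle only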; conditions: S. cerevisiae sgs1 mgt1 strain, active compounds read high; at 50.0 µM unless noted
In short: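 Percent growth inhibition was derived by comparing compound-exposed mutant yeast with vehicle-exposed cultures. The strain carries alterations in DNA damage repair.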

[4] = NCI Yeast Anticancer Drug Screen. Data for the cln2 rad14 strain (AID 165);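 further: 0% = growth equal to vehicle treated cultures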; conditions: S. cerevisiae cln2 rad14 strain, active compounds read high; at 50.0 µM unless noted
In short: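 Yeast carrying cln2 and rad14 alterations (cell cycle control and DNA damage repair) were exposed to compounds. Growth inhibition was measured against vehicle-treated controls.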

[5] = NCI Yeast Anticancer Drug Screen. Data for the bub3 strain (AID 167); conditions: S. cerevisiae bub3 mutant strain, active compounds read high; at 50.0 µM unless noted
In short: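 Part of a panel of yeast mutants defective in DNA damage repair or cell cycle regulation. Each strain is grown with compound, and inhibition is calculated relative to solvent-treated cultures.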

[6] = NCI Yeast Anticancer Drug Screen. Data for the mlh1 rad18 strain (AID 175); conditions: S. cerevisiae mlh1 rad18 strain growth inhibition, active compounds read high; at 50.0 µM unless noted
In short: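 Growth inhibition of the yeast strain was measured after compound exposure and expressed relative to vehicle-treated controls. The strain carries defined defects in DNA damage repair.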

CC1=CC(=O)CC(C)(C)C1
growth inhibition [1]: 1.45% | growth inhibition [2]: 5.95% | growth inhibition [3]: -1.7% | growth inhibition [4]: 6.4% | growth inhibition [5]: 17.1% | growth inhibition [6]: 3.45%

CC(C)(C)C(=O)OCC1CCC(n2cnc3c(=O)[nH]c(N)nc32)O1 (stereo not given)
growth inhibition [1]: 34.3% | growth inhibition [2]: 2.3% | growth inhibition [3]: -3.65% | growth inhibition [4]: 3.05% | growth inhibition [5]: -2.25% | growth inhibition [6]: 25.7%

CCc1ccc(O)cc1O
growth inhibition [1]: -18.4% | growth inhibition [2]: -12.9% | growth inhibition [3]: -43.1% | growth inhibition [4]: 10.7% | growth inhibition [5]: -30.6% | growth inhibition [6]: -4.6%

C#CCOCC12C=CC(O1)C1C(=O)N(C)C(=O)C12 (stereo not given)
growth inhibition [1]: -11.4% and 8.1% | growth inhibition [2]: 33.5% and 38.6% | growth inhibition [3]: 8.75% and -3.95% | growth inhibition [4]: 7.65% and 36.2% | growth inhibition [5]: 24.6% and 33.4% | growth inhibition [6]: -13.3% and 6.25%

CCN(CC)Cc1cc(O)ccc1NCCCNc1ccnc2cc(Cl)ccc12
growth inhibition [1]: 49.4% | growth inhibition [2]: 11.1% | growth inhibition [3]: 40.1% | growth inhibition [4]: 16.4% | growth inhibition [5]: -7.05% | growth inhibition [6]: 12.1%

O=C(O)/C=C\C(=O)NNC(=O)/C=C\C(=O)O
growth inhibition [1]: 5.55% | growth inhibition [2]: -2.8% | growth inhibition [3]: -5.05% | growth inhibition [4]: -18.9% | growth inhibition [5]: 5.45% | growth inhibition [6]: -24.4%

CC(C)(Nc1ccccc1)C(=O)OC(C)(C)C(=O)Nc1ccccc1
growth inhibition [1]: -7% | growth inhibition [2]: -25.5% | growth inhibition [3]: -12.4% | growth inhibition [4]: 2.05% | growth inhibition [5]: -6.45% | growth inhibition [6]: -7.4%

CSc1ccc(C(C)=O)cc1
growth inhibition [1]: 13.6% | growth inhibition [2]: 5.9% | growth inhibition [3]: 5.95% | growth inhibition [4]: 4.6% | growth inhibition [5]: 1.55% | growth inhibition [6]: 3%

COc1cc2c[n+](C)c3c4cc(OC)c(OC)cc4c(OCc4ccccc4)cc3c2cc1OC
growth inhibition [1]: 86% (active) | growth inhibition [2]: 89.8% (active) | growth inhibition [3]: 88.1% (active) | growth inhibition [4]: 88.7% (active) | growth inhibition [5]: 87.5% (active) | growth inhibition [6]: 91.2% (active)

CC1(C)C(=O)C=C(c2ccccc2)C1(O)c1ccccc1 (stereo not given)
growth inhibition [1]: -9.45% | growth inhibition [2]: -29.9% | growth inhibition [3]: 16.9% | growth inhibition [4]: 5.35% | growth inhibition [5]: 22.4% | growth inhibition [6]: -38.5%

C=C1C(=O)OC2/C=C(\C)C(O)/C=C\C(C)(O)CC(OC(=O)/C(C)=C/C)C12 (stereo not given)
growth inhibition [1]: -18% | growth inhibition [2]: -37.6% | growth inhibition [3]: -3.15% | growth inhibition [4]: -2% | growth inhibition [5]: -34.8% | growth inhibition [6]: -26.8%

O=C(Nc1ccccc1Cl)c1cc2cc(N=Nc3ccc(Br)cc3)ccc2oc1=O
growth inhibition [1]: 0.55% | growth inhibition [2]: 9.75% | growth inhibition [3]: -3.8% | growth inhibition [4]: 9.6% | growth inhibition [5]: -7.05% | growth inhibition [6]: -3.5%

NCC(O)C(O)C(O)CO (stereo not given)
growth inhibition [1]: 6.15% | growth inhibition [2]: -6% | growth inhibition [3]: -1.3% | growth inhibition [4]: -20% | growth inhibition [5]: 9.1% | growth inhibition [6]: -8.8%

CCOC(=O)c1sc(SC)nc1NC(=O)c1ccccc1
growth inhibition [1]: -18.4% | growth inhibition [2]: -9% | growth inhibition [3]: -5.45% | growth inhibition [4]: 3.2% | growth inhibition [5]: -3.4% | growth inhibition [6]: -33.2%

COc1c(OC2OC(CO)C(O)C(O)C2O)cc2c(c1OC)-c1ccc(OC)c(=O)cc1[C@@H](NC(C)=O)CC2 (stereo not given in full)
growth inhibition [1]: -4.2% | growth inhibition [2]: 9.6% | growth inhibition [3]: 3.8% | growth inhibition [4]: 3.65% | growth inhibition [5]: -0.1% | growth inhibition [6]: 8.05%

C=C(C)[C@H]1CC(=O)[C@@]2(C)C[C@H]3O[C@]3(C)CC/C=C(\C)CC[C@H]12
growth inhibition [1]: 20.2% | growth inhibition [2]: 14.4% | growth inhibition [3]: 33.2% | growth inhibition [4]: 15.1% | growth inhibition [5]: 31.1% | growth inhibition [6]: 51.5%

Nc1ccccc1C1CCCCC1
growth inhibition [1]: 32.1% | growth inhibition [2]: -13.6% | growth inhibition [3]: 52% | growth inhibition [4]: -19.4% | growth inhibition [5]: 3.95% | growth inhibition [6]: 26.6%

O=C1CSC(c2cc([N+](=O)[O-])ccc2Cl)N1c1nncs1 (stereo not given)
growth inhibition [1]: 22.1% | growth inhibition [2]: 15.6% | growth inhibition [3]: 37.2% | growth inhibition [4]: 19.1% | growth inhibition [5]: 21.7% | growth inhibition [6]: 28.4%

O=c1c2cncnc2sc2nc3ccccc3n12
growth inhibition [1]: 16.1% | growth inhibition [2]: -9.55% | growth inhibition [3]: 28.3% | growth inhibition [4]: 11.9% | growth inhibition [5]: 15.3% | growth inhibition [6]: 23.4%

COc1cccc(N2C(=O)C3c4[nH]c5ccccc5c4C4c5ccccc5CCC4C3C2=O)c1 (stereo not given)
growth inhibition [1]: -0.1% | growth inhibition [2]: 4.4% | growth inhibition [3]: 5.05% | growth inhibition [4]: 2.95% | growth inhibition [5]: -0.6% | growth inhibition [6]: 20.9%

OCC1OC(n2cnc3c(/C=C(/O)c4ccccc4)ncnc32)C(O)C1O (stereo not given)
growth inhibition [1]: -32.6% | growth inhibition [2]: -27% | growth inhibition [3]: 0.35% | growth inhibition [4]: -13.5% | growth inhibition [5]: -27.1% | growth inhibition [6]: 5.35%

CC(C#N)C(=O)O (stereo not given)
growth inhibition [1]: -3.55% | growth inhibition [2]: -5.85% | growth inhibition [3]: -15.7% | growth inhibition [4]: -8.15% | growth inhibition [5]: -8.15% | growth inhibition [6]: -18.5%

Nn1c(CCCl)nc2c(Br)cc(Br)cc2c1=O
growth inhibition [1]: 13.8% | growth inhibition [2]: 2.9% | growth inhibition [3]: -2.45% | growth inhibition [4]: 3.25% | growth inhibition [5]: 12.6% | growth inhibition [6]: 8.5%

COc1cc(OC)c(NC(=O)C2=C(C)NC(C)=C(C(=O)Nc3cc(Cl)c(OC)cc3OC)C2c2cccc([N+](=O)[O-])c2)cc1Cl
growth inhibition [1]: 9.25% | growth inhibition [2]: 23.9% | growth inhibition [3]: 22.9% | growth inhibition [4]: 36.1% | growth inhibition [5]: 14.4% | growth inhibition [6]: 3.7%

Cc1ccc(C(=O)O)cc1
growth inhibition [1]: 2.95% | growth inhibition [2]: -17% | growth inhibition [3]: 0.65% | growth inhibition [4]: -15.6% | growth inhibition [5]: 8.85% | growth inhibition [6]: -2.2%

Cc1ccc(OS(=O)(=O)c2cccc(S(=O)(=O)Oc3ccc(C)cc3)c2)cc1
growth inhibition [1]: 19.9% | growth inhibition [2]: 3.35% | growth inhibition [3]: 8.9% | growth inhibition [4]: 7.7% | growth inhibition [5]: 9.45% | growth inhibition [6]: 6.15%

Cc1cc(=O)oc2c(C)c(OCCCOc3ccc4c(C)cc(=O)oc4c3C)ccc12
growth inhibition [1]: -29.8% | growth inhibition [2]: -15.6% | growth inhibition [3]: -6.1% | growth inhibition [4]: 11.1% | growth inhibition [5]: -30.8% | growth inhibition [6]: -34.3%

CCCCCO.CCCCCO.CCCCCO.CCCCCO.[Ti]
growth inhibition [1]: 3.45% | growth inhibition [2]: -33% | growth inhibition [3]: -3.3% | growth inhibition [4]: 8.55% | growth inhibition [5]: -20% | growth inhibition [6]: -1.65%

Nc1cc2c(cc1[N+](=O)[O-])-c1ccc(Cl)cc1C2=O
growth inhibition [1]: 58.5% | growth inhibition [2]: -2.45% | growth inhibition [3]: 1.45% | growth inhibition [4]: 7.5% | growth inhibition [5]: -1.95% | growth inhibition [6]: 41.2%

Fc1cccc2c(SCc3ccc(Cl)cc3Cl)cnnc12
growth inhibition [1]: -0.9% | growth inhibition [2]: -1.25% | growth inhibition [3]: 3.25% | growth inhibition [4]: -44.5% | growth inhibition [5]: 13.8% | growth inhibition [6]: 2.85%

O=[N+]([O-])c1ccc(N2N=NC(c3ccccc3)C2(c2ccccc2)N2CCOCC2)cc1 (stereo not given)
growth inhibition [1]: 29.6% | growth inhibition [2]: -0.9% | growth inhibition [3]: 28.4% | growth inhibition [4]: 16.7% | growth inhibition [5]: 0.95% | growth inhibition [6]: 14.6%

CC(CCC#CC(=O)O)OC1CCCCO1 (stereo not given)
growth inhibition [1]: -14.9% | growth inhibition [2]: -33% | growth inhibition [3]: -2.05% | growth inhibition [4]: 2.95% | growth inhibition [5]: -15.1% | growth inhibition [6]: -14.2%

CCC(=O)Oc1ccc(C(=O)c2ccc(OC(=O)CC)cc2)cc1
growth inhibition [1]: 5.05% | growth inhibition [2]: -24.9% | growth inhibition [3]: 13.8% | growth inhibition [4]: 11.4% | growth inhibition [5]: 8.05% | growth inhibition [6]: 4.1%

CCCc1cc2c(cc1CC#N)OCO2
growth inhibition [1]: -5.65% | growth inhibition [2]: 19.4% | growth inhibition [3]: -9.85% | growth inhibition [4]: 2.4% | growth inhibition [5]: -3.25% | growth inhibition [6]: 17.6%

OCCN1CCCCCCC1
growth inhibition [1]: -2% and 0.2% | growth inhibition [2]: -6.15% and -3.8% | growth inhibition [3]: -4.6% and 0.65% | growth inhibition [4]: -0.45% and 5.6% | growth inhibition [5]: -6.3% and 10.1% | growth inhibition [6]: -7.5% and -0.3%

CC(=O)COC(=O)c1ccccc1
growth inhibition [1]: 32.1% | growth inhibition [2]: 3.5% | growth inhibition [3]: 28.7% | growth inhibition [4]: 0% | growth inhibition [5]: 10.2% | growth inhibition [6]: 26.2%

CNNC(=O)C(O)C(C)(C)CO (stereo not given)
growth inhibition [1]: -4.45% | growth inhibition [2]: 8.5% | growth inhibition [3]: -4.3% | growth inhibition [4]: 20.1% | growth inhibition [5]: 6.5% | growth inhibition [6]: 9.8%

CCC[CH2][Sn]1([CH2]CCC)[O]C2C(CO)OC(n3c(Br)c(C#N)c4c(N)ncnc43)C2[O]1 (stereo not given)
growth inhibition [1]: 98.4% (active) | growth inhibition [2]: 98.5% (active) | growth inhibition [3]: 98.7% (active) | growth inhibition [4]: 98.7% (active) | growth inhibition [5]: 97.7% (active) | growth inhibition [6]: 98% (active)

CC1CCCN1c1ccnc2cc(Cl)ccc12 (stereo not given)
growth inhibition [1]: 11.9% | growth inhibition [2]: -3.3% | growth inhibition [3]: 7.15% | growth inhibition [4]: -2.2% | growth inhibition [5]: 8.25% | growth inhibition [6]: 20.3%

O=C1C2C3ON(c4ccccc43)C2C(=O)N1c1ccccc1 (stereo not given)
growth inhibition [1]: -0.65% | growth inhibition [2]: 21% | growth inhibition [3]: 15.4% | growth inhibition [4]: 2.4% | growth inhibition [5]: 3.6% | growth inhibition [6]: -3.55%
